Measured values taken from the supplement of paper PMC6555819.

test system: VDR:RXRa (NR concentration 270 nM, RXRa partner concentration 90 nM); assay: PBM binding z-score (relative to random genomic background probes); higher = stronger binding; sequences stand for … in GC…GCGATTGACAGCGTAGAATGAAGG
Experimental: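 Protein-binding microarray (Agilent 4x180K custom design, double-stranded 60-nt probes: 5' GC cap, 34-nt variable region, 24-nt constant primer region; full probe sequence given). Purified or IVT nuclear receptor:RXRα heterodimers (3:1 NR:RXRα, mostly 270:90 nM) or homodimers were incubated for 1 h in PBS with 2% milk and no ligand, then detected with Alexa488 antibodies. Fluorescence from o1-orientation probes (~5 replicates averaged) was converted to z-scores against 500 random hg19 background probes. Variable regions are seed direct-repeat (DR0–DR5) sites, all their single-nucleotide variants and half-site ablations.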

Row | Sequence | PBM binding z-score
1 | CGTCCAAGGTCAAGGCTAGGTCAGTGAAAGCATT | 5.06
2 | CCAAGCAGGCCAATCTGGGTCACTCAAGGCTTGA | 0.733
3 | CAAACTAGGTCACCGGAAGCTCAAAGTCCGCATG | 2.23
4 | AGAACGAGGTTACCAAAGATCAGGGAAACGCTTG | 1.32
5 | GCTGCTAGGTCGGGTTGGTCAGCTAACGGGTACG | -0.0515
6 | CCTACTGGGCCATTCAGAGGTCATTGAGCATATG | 4.17
7 | CGAACTAGGTCATACAGGACAGTGAATACATTGA | 3.99
8 | TCTTGTAGATCAACAGGACGTTAAGAAAGATCGA | 0.305
9 | CCTACTGGGCCATTCAGAGGTCATTGAACATATG | 4.16
10 | CCTGCTAGGTCATGGTCGGCTAATCTACAGTATG | 1.57
11 | ACTAGTTGGTCAGCTGAGGTCACAAACAATTCGG | 4.24
12 | GCTTGTAGATCAATGTTAAGAAAGACTAAGCTAA | -0.368
13 | CGTCCAAGGTCAGAGAGGTCAGTGATTGCCGAGT | 7.23
14 | TCGAGTAGGTTAGGGGCATCCAGAATGGCGTCGA | 0.536
15 | GGAACGAGGGCATTCGAATTGATAGCATGGCGAT | 1.13
16 | CCTAGTTGGTCAAGATCACACACGCTATAGGTAC | 0.862
17 | ATATGTAGGTTACATCCGGGTCATTCCGGCTATG | 3.88
18 | ATCTCTAGGTAAGACTCAGTTCATTGAAGAACGC | 2.42
19 | TCTTGGAGATCAATAGAGGTTAAGAAAGTGCGCT | 2.08
20 | CAAACTAGGTCACGAAAGGTAAAAGTCGAATGAC | 3.25

Row | Sequence | PBM binding z-score
21 | GCATATAGGTAATACAAGGTGAAAGTACGATTGT | 0.62
22 | TCATATAGCTAAAAGGTGAAAGTCGGTGTGGTAA | 0.864
23 | CCTCGGAGGACAACACGAGGTCAGAGCTGCCAGA | 2.72
24 | CGTCAAAGTTGAACTAAGGTAACGTAAAGCACGC | 1.43
25 | CAAACTAGGTCAAAGGTCAATGTCGAGCCAACCA | 6.33
26 | GCTATTAGTTGAAAGCGCAACCGAATGATTCTCG | -0.272
27 | TCGAGTAGGTTACCAATGGGGCATTCGGCTTTCT | 0.0858
28 | GCGACGGGGGCATCAGCAGGTTACCATAACTTAA | 3.67
29 | CGTCCAAGGTCAGAGAGGTGAGTGAATGCCGAGT | 4.78
30 | ATCTCTATGTAAAGATAGTTCAGTGAATGCAAAT | 0.557
31 | TATACAGAGTCAAAGGCCAGAGTACGAATGTCGA | 0.241
32 | CTCGAAAGGTGGGTTGAGGTGAGTATACGGATAA | 0.817
33 | AATACAGGGTCATCGTAGGCCAGATTACGCACAG | 5.22
34 | TCTTGTAGATCAAGCAGTTTAAGAAAGCCTGAGT | 0.549
35 | CCTCGGAGGACAGAAGGTCAGTGCTGTCCGCTTT | 0.863
36 | TAGCCTAGGTCATTCAGGGGCCAGTGTAGAAAGC | 3.33
37 | TCATATAGGTAAATGCTCGGTGAAAGTCCGATCT | 1.01
38 | ACTAGTTGGTCAGCTGAGGTCGCACACAATTCGG | 2.2
39 | CCTTACGGGTCACCAGGTTATAGCACGACGAGCG | 4.64
40 | TCTGCTAGGTCAGTTGGTCAGCTCACGAGCTGCC | 0.484
